Only some compounds are listed: those with a hit (about 3.5% of all), similar ones and a draw of the others.
TbPYK inhibitor – qHTS of Trypanosoma Brucei Inhibitors | AID 624173, 2012 | Potency, µM (highest dose often 76.8 µM), for the others: top-dose activity, negative = inhibition, actives largely listed as inhibitors | pyruvate kinase (Trypanosoma brucei), Q57TT1 | TbPYK enzyme, Kinase-Glo Plus ATP luminescence, 45 min | 0.12% of 410,000 active; also: % is scaled to controls: 0 for no effect and ±100 for the full control effect; nearly all actives have a fitted effect of over 50% in size
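Readout: single end-point luminescence (Kinase-Glo Plus, 10 min). Reaction conditions were TbPYK/substrate plus 130 uM ADP, 45 min at RT, pH 7.2 TEA buffer. No-enzyme wells served as controls, and data were normalized before concentration-response fitting.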
NS1 function inh – qHTS Assay for Inhibitors of Influenza NS1 Protein Function | Potency, µM (doses to about 46.1 µM), inactives show at the highest dose activity, positive = more growth | 0.4% of 270,000 active; calls by dose curve; also: actives are rising curves; nearly all actives have a fitted effect of over 50% in size
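S. cerevisiae expressing influenza A NS1, grown in glucose, washed, then diluted 1:100 into pH 6.0 -URA galactose medium with 23 nl compound. Growth recovery read as OD600; NS1-free strain serves as control.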
LmPK inh – qHTS Assay for Inhibitors of Leishmania Mexicana Pyruvate Kinase (LmPK); 0.37% of 290,000 active; purified LmPK, Kinase-Glo ATP luminescence, 1 h; Potency, µM (highest dose often 57.5 µM), without a hit: top-dose activity change, negative = inhibition, most hits filed as inhibitors; AID 1721, 2009; also: % is scaled to controls: 0 for no effect and ±100 for the full control effect
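Purified LmPK (0.1 nM) with 0.5 mM PEP and 0.1 mM ADP in imidazole buffer pH 7.2 with MgCl2/KCl, 1 h at room temperature. ATP formed was read by luciferase luminescence and normalized to no-enzyme and uninhibited controls.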
Sm TGR block – qHTS Assay for the Inhibitors of Schistosoma Mansoni Peroxiredoxins | Schistosoma mansoni thioredoxin glutathione reductase (TGR), Q962Y6 | purified TGR, DTNB reduction, TNB absorbance 405 nm | Potency, µM (series often up to 114 µM), for the others: at the top dose activity change, negative = inhibition, hits mostly inhibitors | 3% of 360,000 active | AID 485364, 2010; also: % is scaled to controls: 0 for no effect and ±100 for the full control effect; nearly all actives have a fitted effect of over 60% in size
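TGR 20 nM + NADPH 100 uM (dispensed conc.), cpd preinc 15 min RT; start with NADPH (500 uM addition) then DTNB (15 mM addition). Kinetic TNB absorbance, 405 nm filter. Four-parameter Hill fit across titration.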
FBPA Giardia inh – qHTS Assay for Inhibitors of Fructose-1,6-bisphosphate Aldolase from Giardia Lamblia. purified Giardia FBPA. Potency, µM (top dose mostly 59.6 µM), without a hit: at the top dose activity, negative = inhibition, hits mostly inhibitors. A8B2U2. 0.71% of 290,000 active; also: % is scaled to controls: 0 for no effect and ±100 for the full control effect; nearly all actives have a fitted effect of over 55% in size
Target sequence (A8B2U2 whole entry, looked up): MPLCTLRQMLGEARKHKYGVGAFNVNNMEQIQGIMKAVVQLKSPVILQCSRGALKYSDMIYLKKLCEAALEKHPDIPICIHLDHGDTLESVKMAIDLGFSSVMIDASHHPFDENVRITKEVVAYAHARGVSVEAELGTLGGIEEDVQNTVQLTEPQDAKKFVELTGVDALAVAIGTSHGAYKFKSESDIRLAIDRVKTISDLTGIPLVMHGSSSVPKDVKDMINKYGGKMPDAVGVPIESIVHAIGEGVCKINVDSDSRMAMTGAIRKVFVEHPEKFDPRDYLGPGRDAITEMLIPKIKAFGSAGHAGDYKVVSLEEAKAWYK
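40 nM FBPA preincubated 10 min at RT with compound (up to 57.5 uM final), then substrate plus GAPDH/TPI/NAD/arsenate coupling and diaphorase/resazurin added. Fluorescence read after 20 min at RT, 525/598 nm.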
RE007 growth inh – qHTS Assay for Inhibitors of the HIV-1 protein Vpr | S. pombe RE007 Vpr strain, BacTiter-Glo ATP luminescence, 24 h | Potency, µM (titrated, usually from 92.2 µM), for the others: at the top dose activity change, negative = less growth, most hits filed as inhibitors | 0.21% of 360,000 active | AID 651644, 2012; active = well fitted falling curve with a large enough effect; inconclusive = small, poorly fitted or top-dose-only effect; inactive = no such curve, though single readings can be large or run the other way; also: % is scaled to controls: 0 for no effect and ±100 for the full control effect; nearly all actives have a fitted effect of over 50% in size
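Fission yeast RE007 carrying one integrated HIV-1 vpr copy, seeded at OD 0.01 in PMG+AL medium with 23 nL pinned compound. Grown 24 h at 30 degrees; viability read by BacTiter-Glo luminescence after 5 min.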
The depositor's hits bear a star; ? = inconclusive; . = not tested or not shown; [ ] = another dose, or the depositor's remark. Unless noted, calls follow the shape of the dose curve; as a rule, active = well fitted curve in the direction sought with a large enough effect; inconclusive = small, poorly fitted or top-dose-only effect, or another doubt; inactive = no such curve, though single readings can be large; an effect the other way counts as inactive or inconclusive. Potency is read from the fitted curve at half-maximal effect.

SMILES	TbPYK inhibitor	NS1 function inh	LmPK inh	Sm TGR block	FBPA Giardia inh	RE007 growth inh
C=C1CC2C(=O)N(Cc3ccccc3)C(C(=O)O)C1N2C(=O)OC(C)(C)C (stereo not drawn)	.	.	.	.	-1%	.
N#Cc1nc(COc2ccccc2Cl)oc1NCc1ccco1	5%	-50%	0%	22µM*	-1%	16%
O=C(Nc1ccc(Cl)c(C(F)(F)F)c1)C(Cc1ccccc1)NS(=O)(=O)c1cccc2nsnc12 (stereo not drawn)	-9%	.	.	-3%	.	.
CCn1c(SCc2ccccc2C)nc(=O)c2c(C(=O)OC)cc(C3CC3)nc21	4%	.	.	0%	.	.
O=c1cc(N2CCN(c3ccc(F)cc3)CC2)[nH]c(=O)n1-c1ccc(Br)cc1	1%	.	.	-2%	.	.
O=C(Nc1ccc2c(c1)nc1n2CCN(C2CCCCC2)C1)NC1CCCCC1	.	12%	0%	13µM*	?	.
Cc1nc2cc(C(=O)O)ccc2n1-c1ccc(C(C)C)cc1	-21%	.	.	-5%	.	.
O=C(O)c1cccc(NC(=O)C23CC4CC(C2)CC(n2cnc(Cl)n2)(C4)C3)c1	0%	9%	5%	-2%	4%	-5%
Cc1ccnc(NC(c2ccncc2)c2c(C)[nH]c3ccccc23)c1 (stereo not drawn)	-12%	-2%	4%	2µM*	-5%	-15%
O=[N+]([O-])c1ccc(NN=Cc2ccccc2O)nc1	9%	.	.	.	.	-14%
CCOC(=O)c1cnn(-c2ccc(C(=O)Nc3cc(OC)c(OC)c(OC)c3)cc2)c1N	-2%	.	.	-6%	.	.
O=C(NCCc1c[nH]c2ccccc12)c1ccccc1O	.	.	.	.	-9%	.
CC[n+]1c(/C=C2/C=C(C)CC(C)C2)sc2ccccc21 (stereo not drawn)	?	.	0%	40µM*	?	-22%
O=C(NCC1CCCCC1)C1(CC2CC(c3cccc(Br)c3)=NO2)CCNCC1 (stereo not drawn)	-8%	6%	2%	45µM*	4%	3%
Cc1ccc(N2CC(c3nnc(NC(=O)c4ccco4)s3)CC2=O)cc1C (stereo not drawn)	2%	.	.	-1%	.	.
CSC(=N)N	.	3%	.	.	-3%	.
Cc1cc(-n2c(C)cc(C(=O)CCl)c2C)no1	5%	.	-1%	8.9µM*	-2%	-23%
COc1ccc(CCNc2oc(COc3ccccc3F)nc2C#N)cc1OC	-29%	-133%	0%	?	-2%	24%
COC(=O)c1ccccc1NC1CC(=O)N(c2c(C)cccc2C)C1=O (stereo not drawn)	-4%	11%	3%	7.1µM*	-3%	-3%
Cc1ccc(-c2nnc3ccccc3c2C(=O)Nc2ccc(C)c(F)c2)cc1	1%[15.4 µM]	.	.	-4%	.	.
COc1ccccc1N1CCN(Cc2cc3c(cc2O)OCO3)CC1	-2%	3%	-4%	1.8µM*	.	-18%
Cc1c(C(=O)NCc2ccc(Cl)cc2)sc2nc3n(c(=O)c12)CCC3	-6%	.	.	-6%	.	.
COc1ccc(CNc2nc3ccccc3n2C)c(OC)c1	-17%	1%	18µM*	0%	-5%	-16%
O=C(O)c1cccc(N2C(=O)/C(=C/c3ccc(SCc4ccc(Cl)cc4)o3)SC2=S)c1	?	.	3%	13µM*	?	-18%
CCNC(=O)Oc1ccc[nH]c1=O	7%	-37%	-4%	?	4µM*	.
SMILES	TbPYK inhibitor	NS1 function inh	LmPK inh	Sm TGR block	FBPA Giardia inh	RE007 growth inh
CC(=O)n1cc([C@H]2C=C(C(N)=O)O[C@@H](OCc3ccc(CO)cc3)C2)c2ccccc21	-1%	.	.	.	.	8%
CCCC[C@H]1CCCO[C@@](C(=O)NCc2ccc(C)o2)(C(F)(F)F)C1	.	.	.	.	-4%	.
Cc1ccc(S(=O)(=O)N2CCCC2C(=O)OCc2ccco2)cc1 (stereo not drawn)	-13%	-25%	-3%	4.5µM*	2%	-12%
CCN1CCN(C(c2ccc(OC)cc2)c2c(O)cc(C)n(CCOC)c2=O)CC1 (stereo not drawn)	-5%	.	.	10µM*	.	.
CCCCCNC(=O)C(=O)NCC(c1ccc2c(c1)OCO2)N1CCOCC1 (stereo not drawn)	0%	.	.	-2%	.	.
CCN(CC)C(=O)Cn1nnc(-c2ccc(C)o2)n1	-12%	4%	1%	25µM*	-5%	16%
CCOc1ccc(NC(=O)NC(CC)Cn2nnc3ccccc3c2=O)cc1 (stereo not drawn)	-23%	.	.	5%	.	.
O=C(O)c1cc(-c2cccs2)nn1-c1cccc(Cl)c1	0%	.	-2%	-10%	12%	2%
COCCNC(=O)CCc1c(C)n(C)c2cc(-c3cc(OC)c(OC)c(OC)c3)nn2c1=O	2%	.	.	1%	.	.
O=C(COC(=O)C1(c2ccc(F)cc2)CCCC1)NCc1ccco1	9%	.	3%	32µM*	-6%	4%
CCn1nc([N+](=O)[O-])c(C(C#N)c2nc3ccccc3n2C)c(Cl)c1=O (stereo not drawn)	-16%	6%	-5%	14µM*	5%	9%
CCC1CCCCN1S(=O)(=O)c1ccc2c(c1)CCN2C(=O)C1CCC1 (stereo not drawn)	0%	-67%	4%	-1%	-1%	3%
N#Cc1ccccc1NC(=O)C(=O)NCCc1csc(-c2ccc(C(F)(F)F)cc2)n1	-8%	.	.	8%	.	.
COc1ccc(CNc2nc3ccccc3n2C)c(O)c1	-12%	?	-13%	1%	0%	-24%
CCOc1ccc(/C=C/C(=O)c2cc(Br)ccc(=O)c2O)cc1	1%	-28%	4%	28µM*	?	-30%
CC(COc1cccc2ccccc12)CN1CCN(C)CC1 (stereo not drawn)	4%	-5%	-5%	25µM*	-12%	-27%
Cc1ccc(C(=O)c2c(C)oc3c2C(=O)C(=O)c2ccccc2-3)cc1	6%	-97%	0%	?	0.63µM*	25µM*
COc1ccc(NC(=O)c2cc3c(=O)n(Cc4cccnc4)ccc3nc2C)cc1Cl	6%	.	.	20%	.	.
Cn1cnc([N+](=O)[O-])c1Nc1ccc(O)cc1	-1%	-3%	5%	25µM*	?	4%
O=C1c2cccc3c(O)ccc(c23)C(=O)N1Cc1ccco1	-6%	8%	11%	6.3µM*	?	3%
N#Cc1nc(COc2ccccc2)oc1NCCCn1ccnc1	-10%	3%	1%	-3%	1%	-14%
CCCC(=O)Nc1ccc(Cl)c(NC(=O)c2cccc(OC)c2)c1	-4%	.	5%	8.9µM*	-2%	-15%
CN(C)c1ccc(/C=N/NC(=O)c2ccccc2O)o1	?	.	0%	22µM*	-22%	-6%

Assay outcomes: PubChem, National Center for Advancing Translational Sciences (NCATS)
